Records with an inconclusive call do not appear. Activity calls are given as the source filed them. Unless noted, the call rests on the fitted dose curve; in most records, active means well fitted curve in the direction sought with a large enough effect in the repeat runs; inconclusive means weak or mixed curves; inactive means no such curve, though single readings can be large; an effect the other way counts as inactive or inconclusive.
Experiments:
[1] = qHTS assay to identify small molecule agonists of the peroxisome proliferator-activated receptor delta (PPARd) signaling pathway - cell viability counter screen (AID 743211); further: on the % scale 0 is the no-effect control and ±100 the full control effect; nearly all actives have a fitted effect of over 55% in size
Summary of the method: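 qHTS cell viability: PPARd-bla HEK293H; 17 h cpd, 37C; CellTiter-Glo, luminescence at 30 min RT.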

[2] = biological target: Peroxisome proliferator-activated receptor delta (Homo sapiens) (UniProt Q03181); experiment: qHTS assay to identify small molecule agonists of the peroxisome proliferator-activated receptor delta (PPARd) signaling pathway (AID 743212; calls by dose curve; further: on the % scale 0 is the no-effect control and ±100 the full control effect)
Chain of Peroxisome proliferator-activated receptor delta (Homo sapiens) (Q03181 whole entry, looked up): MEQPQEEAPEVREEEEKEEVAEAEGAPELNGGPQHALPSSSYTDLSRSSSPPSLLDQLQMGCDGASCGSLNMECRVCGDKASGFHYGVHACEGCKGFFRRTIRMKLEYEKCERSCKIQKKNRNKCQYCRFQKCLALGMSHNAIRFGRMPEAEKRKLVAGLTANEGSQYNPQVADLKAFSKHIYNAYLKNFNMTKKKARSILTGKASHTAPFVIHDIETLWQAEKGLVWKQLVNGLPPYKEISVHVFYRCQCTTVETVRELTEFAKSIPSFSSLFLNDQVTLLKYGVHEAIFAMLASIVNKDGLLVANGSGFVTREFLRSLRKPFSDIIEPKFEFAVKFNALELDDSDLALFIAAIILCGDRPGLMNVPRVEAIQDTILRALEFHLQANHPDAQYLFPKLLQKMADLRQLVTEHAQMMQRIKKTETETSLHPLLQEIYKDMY
Summary of the method: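 Steps: seed PPARd-bla HEK293H cells; incubate 5 h, 37 C, 5% CO2; add compounds in DMSO; incubate, 37 C; add LiveBLAzer B/G FRET substrate; hold 2 h at room temperature; measure fluorescence.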

[3] = qHTS assay to identify small molecule antagonists of the peroxisome proliferator-activated receptor delta (PPARd) signaling pathway - cell viability counter screen (AID 743213); further: on the % scale 0 is the no-effect control and ±100 the full control effect; nearly all actives have a fitted effect of over 50% in size
Summary of the method: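 In this counter screen, HEK293H cells carrying a UAS-beta-lactamase reporter are co-treated with test compounds and 300 nM L165041 (final) for 17 h at 37 C; cell viability is quantified by CellTiter-Glo luminescence.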

[4] = qHTS assay to identify small molecule agonists of the farnesoid-X-receptor (FXR) signaling pathway - cell viability counter screen (AID 743218); further: on the % scale 0 is the no-effect control and ±100 the full control effect; nearly all actives have a fitted effect of over 45% in size
Summary of the method: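 Luminescence from CellTiter-Glo, read after 30 min at RT, reports viability of GeneBLAzer FXR-UAS-bla HEK 293T cells treated 16 h with compounds in the wells used for the beta-lactamase reporter.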

[5] = biological target: Vitamin D3 receptor (Homo sapiens) (UniProt P11473); experiment: qHTS assay to identify small molecule agonists of the vitamin D receptor (VDR) signaling pathway (AID 743222; calls by dose curve; further: on the % scale 0 is the no-effect control and ±100 the full control effect)
Chain of Vitamin D3 receptor (Homo sapiens) (P11473 whole entry, looked up): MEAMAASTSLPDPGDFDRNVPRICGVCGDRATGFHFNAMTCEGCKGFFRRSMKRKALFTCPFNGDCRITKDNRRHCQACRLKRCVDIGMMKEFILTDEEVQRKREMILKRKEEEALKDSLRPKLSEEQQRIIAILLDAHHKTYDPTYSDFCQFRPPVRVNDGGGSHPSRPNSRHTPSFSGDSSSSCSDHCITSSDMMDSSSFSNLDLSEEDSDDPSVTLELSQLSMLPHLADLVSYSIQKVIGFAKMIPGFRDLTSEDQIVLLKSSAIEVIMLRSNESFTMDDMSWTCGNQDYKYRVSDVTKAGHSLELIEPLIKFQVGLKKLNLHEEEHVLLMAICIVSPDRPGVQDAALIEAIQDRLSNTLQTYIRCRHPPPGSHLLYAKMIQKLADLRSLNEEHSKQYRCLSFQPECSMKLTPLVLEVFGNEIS
Summary of the method: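 Beta-lactamase reporter readout (LiveBLAzer B/G FRET, 2 h RT) in VDR-bla cells after 16 h compound treatment at 37C, 5% CO2; cells pre-incubated 4 h before pin transfer of DMSO solutions.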

[6] = biological target: Vitamin D3 receptor (Homo sapiens) (UniProt P11473); experiment: qHTS assay to identify small molecule antagonists of the vitamin D receptor (VDR) signaling pathway (AID 743223; active means well fitted inhibition curve with a large enough effect in the signal ratio in the repeat runs, not every such curve was filed as active; the % refers to the signal ratio; further: on the % scale 0 is the no-effect control and ±100 the full control effect)
Summary of the method: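 Reporter line VDR-bla; stimulus 1alpha,25-(OH)2 vitamin D3, 3 nM final; compound co-addition, 16 h 37C/5% CO2; LiveBLAzer B/G substrate 2 h RT; fluorescence intensity.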

[7] = qHTS assay to identify small molecule agonists of the vitamin D receptor (VDR) signaling pathway - cell viability counter screen (AID 743224); further: series mostly up to about 63 µM; on the % scale 0 is the no-effect control and ±100 the full control effect; nearly all actives have a fitted effect of over 50% in size
Summary of the method: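 Cytotoxicity counter screen: VDR-bla cells, 16 h compound exposure at 37C, 5% CO2; CellTiter-Glo luminescence, 30 min RT, same wells as bla read.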

[8] = qHTS assay to identify small molecule antagonists of the vitamin D receptor (VDR) signaling pathway - cell viability counter screen (AID 743225); further: on the % scale 0 is the no-effect control and ±100 the full control effect; nearly all actives have a fitted effect of over 50% in size
Summary of the method: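 Parallel cytotoxicity test: VDR-UAS-bla HEK 293T, 3 nM (final) 1-alpha,25-dihydroxyvitamin D3 with test compound, 16 h, 37C. Endpoint is CellTiter-Glo luminescence in the same wells.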

[9] = qHTS assay to identify small molecule agonists of the NFkB signaling pathway (AID 1159509; active means well fitted curve in the direction sought with a large enough effect in the signal ratio in the repeat runs, not every such curve was filed as active; the % refers to the signal ratio; further: series mostly up to about 61 µM; on the % scale 0 is the no-effect control and ±100 the full control effect)
Summary of the method: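 Readout: FRET fluorescence, 405 nm excitation, 460/530 nm emission; beta-lactamase expression disrupts FRET. Cells: ME-180 stably carrying NF-kB-driven bla reporter. Compound exposure 5 hr, 37 C, 5% CO2.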

[10] = qHTS assay to identify small molecule agonists of the NFkB signaling pathway - cell viability counter screen (AID 1159515; calls by dose curve; further: series mostly up to about 61 µM; on the % scale 0 is the no-effect control and ±100 the full control effect; nearly all actives have a fitted effect of over 55% in size)
Summary of the method: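 ME-180 NFkB-bla cells, 2,000/well; overnight attach; compound 5 hr, 37 C/5% CO2; LiveBLAzer substrate 1.5 hr RT; then CellTiter-Glo in same wells, 30 min RT, luminescence read.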

[11] = qHTS assay to identify small molecule agonists of the endoplasmic reticulum stress response signaling pathway (AID 1159516; active means well fitted activation curve with a large enough effect in the signal ratio in the repeat runs, not every such curve was filed as active; the % refers to the signal ratio; further: on the % scale 0 is the no-effect control and ±100 the full control effect)
Summary of the method: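 HeLa ESRE-bla reporter line; cpd 5 h, 37 C/5% CO2; LiveBLAzer B/G FRET substrate 2 h RT; ex 405, em 460/530 nm.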

[12] = qHTS assay to identify small molecule agonists of the endoplasmic reticulum stress response signaling pathway - cell viability counter screen (AID 1159517; calls by dose curve;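 further: HeLa cells carrying an ER stress response element beta-lactamase reporter; series mostly up to about 61 µM; on the % scale 0 is the no-effect control and ±100 the full control effect; nearly all actives have a fitted effect of over 50% in size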)
Summary of the method: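 After overnight attachment, ESRE-bla HeLa cells were treated with Tox21 library compounds for 5 hr. CellTiter-Glo luminescence, read 30 min post-addition at room temperature, reported viability.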

[13] = qHTS assay to identify small molecule antagonists of the retinoid-related orphan receptor gamma (ROR-gamma) signaling pathway - cell viability counter screen (AID 1159520)
Summary of the method: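 Cytotoxicity was read from cellular ATP (CellTiter-Glo luminescence) after 16 hr at 37 C with 1 uM doxycycline induction. The inducer was added 2 hr after compound transfer to Tet-on ROR gamma CHO cells.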

[14] = biological target: Nuclear receptor ROR-gamma (Homo sapiens) (UniProt P51449); experiment: qHTS assay to identify small molecule antagonists of the retinoid-related orphan receptor gamma (ROR-gamma) signaling pathway (AID 1159521)
Summary of the method: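 Decreased RORE-driven luciferase luminescence indicates antagonism. Tet-on RORγ CHO cells received compound, then 1 uM final doxycycline 2 h later; signal read after 16 h incubation.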

[15] = qHTS assay to identify small molecule agonists of the AP-1 signaling pathway - cell viability counter screen (AID 1159525; calls by dose curve; further: nearly all actives have a fitted effect of over 55% in size)
Summary of the method: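 Intracellular ATP by Cell Titer Glo luminescence (30 min, RT) in the same ME-180 AP-1-bla wells after the 5 h compound exposure at 37 °C. Normalised to tetra n-octyl ammonium bromide and DMSO controls.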

[16] = qHTS assay to identify small molecule agonists of the AP-1 signaling pathway (AID 1159526; calls by dose curve; further: on the % scale 0 is the no-effect control and ±100 the full control effect)
[17] = qHTS assay to identify small molecule antagonists of the farnesoid-X-receptor (FXR) signaling pathway - cell viability counter screen (AID 743221; active means well fitted cell-killing curve with a large enough effect in the repeat runs, not every such curve was filed as active)
Summary of the method: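 After a 5 h settling period, FXR-bla HEK 293T cells receive compound and chenodeoxycholic acid (50 uM final) and incubate 16 h at 37 C; CellTiter-Glo luminescence, read after 30 min at room temperature, reports cell viability.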

[18] = biological target: Peroxisome proliferator-activated receptor delta (Homo sapiens) (UniProt Q03181); experiment: qHTS assay to identify small molecule antagonists of the peroxisome proliferator-activated receptor delta (PPARd) signaling pathway (AID 743215; active means well fitted inhibition curve with a large enough effect in the signal ratio in the repeat runs, not every such curve was filed as active; the % refers to the signal ratio)
Summary of the method: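 HEK293H GeneBLAzer PPARd UAS-bla reporter cells; cpd + L165041 300 nM final, 17 h 37 C; LiveBLAzer B/G FRET substrate 2 h RT; fluorescence intensity read-out. Antagonist mode.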

[19] = biological target: Bile acid receptor (Homo sapiens) (UniProt Q96RI1); experiment: qHTS assay to identify small molecule antagonists of the farnesoid-X-receptor (FXR) signaling pathway (AID 743217; active means well fitted inhibition curve with a large enough effect in the signal ratio in the repeat runs, not every such curve was filed as active; the % refers to the signal ratio; further: on the % scale 0 is the no-effect control and ±100 the full control effect)
Chain of Bile acid receptor (Homo sapiens) (Q96RI1 whole entry, looked up): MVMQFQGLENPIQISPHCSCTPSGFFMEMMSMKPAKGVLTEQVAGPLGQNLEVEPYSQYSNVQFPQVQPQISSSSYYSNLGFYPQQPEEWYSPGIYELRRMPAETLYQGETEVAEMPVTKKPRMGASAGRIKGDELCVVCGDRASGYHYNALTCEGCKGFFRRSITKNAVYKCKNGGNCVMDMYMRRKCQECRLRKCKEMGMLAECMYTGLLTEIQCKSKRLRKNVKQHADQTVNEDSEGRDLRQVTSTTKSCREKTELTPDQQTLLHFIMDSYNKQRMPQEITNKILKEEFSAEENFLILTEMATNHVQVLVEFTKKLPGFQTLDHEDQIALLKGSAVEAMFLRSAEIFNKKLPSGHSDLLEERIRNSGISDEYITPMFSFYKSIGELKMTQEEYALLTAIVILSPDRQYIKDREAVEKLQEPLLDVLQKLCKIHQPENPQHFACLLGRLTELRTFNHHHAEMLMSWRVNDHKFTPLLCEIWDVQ
Summary of the method: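 Read-out: beta-lactamase FRET fluorescence (LiveBLAzer B/G substrate, 2 h, room temperature) in GeneBLAzer FXR-UAS-bla HEK 293T cells. Compounds were co-dosed with 50 uM chenodeoxycholic acid (final) and incubated 16 h at 37 °C.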

[20] = biological target: Bile acid receptor (Homo sapiens) (UniProt Q96RI1); experiment: qHTS assay to identify small molecule agonists of the farnesoid-X-receptor (FXR) signaling pathway (AID 743220; active means well fitted activation curve with a large enough effect in the signal ratio in the repeat runs, not every such curve was filed as active; the % refers to the signal ratio; further: on the % scale 0 is the no-effect control and ±100 the full control effect)
Summary of the method: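 FXR-UAS-bla HEK 293T cells carrying a UAS-driven beta-lactamase reporter were plated for 5 h at 37C/5% CO2, then exposed to DMSO-dissolved Tox21 10K compounds for 16 h at 37C. A LiveBLAzer B/G FRET substrate was loaded for 2 h at room temperature before fluorescence reading.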

C[C@]12CCC(=O)C=C1CC[C@@H]1[C@@H]2[C@@H](O)C[C@@]2(C)[C@H]1CC[C@]2(O)C(=O)CO
inactive: outcome [1] | Potency [2] | outcome [3] | outcome [4] | outcome [5] | outcome [6] | outcome [7] | outcome [8] | outcome [9] | outcome [10] | outcome [11] | Potency [12] | outcome [13] | Potency [14] | outcome [15] | Potency [16]

CC(O)CC(C)(C)O (stereo not given)
inactive: outcome [1] | outcome [3] | outcome [4] | outcome [17] | outcome [5] | outcome [6] | outcome [7] | outcome [8] | outcome [9] | outcome [10] | outcome [11] | Potency [12] | outcome [13] | Potency [14] | outcome [15] | Potency [16]

OCc1ccccc1
inactive: outcome [1] | outcome [3] | outcome [4] | outcome [17] | outcome [5] | outcome [6] | outcome [7] | outcome [8] | outcome [9] | outcome [10] | outcome [11] | Potency [12] | outcome [13] | Potency [14] | outcome [15] | Potency [16]

CCO[Si](CCCN)(OCC)OCC
inactive: outcome [1] | Potency [2] | outcome [3] | outcome [18] | outcome [19] | outcome [4] | outcome [20] | outcome [17] | outcome [5] | outcome [6] | outcome [7] | outcome [8] | outcome [10] | outcome [11] | Potency [12] | outcome [13] | Potency [14] | outcome [15] | Potency [16]

C=CCCCCCCCCC(=O)O
inactive: outcome [1] | outcome [3] | outcome [4] | outcome [5] | outcome [6] | outcome [7] | outcome [8] | outcome [9] | outcome [10] | outcome [11] | Potency [12] | outcome [13] | Potency [14] | outcome [15] | Potency [16]

O=C1C(c2[nH]c3ccccc3c2O)=Nc2ccccc21
inactive: outcome [1] | Potency [2] | outcome [3] | outcome [19] | outcome [4] | outcome [20] | outcome [7] | outcome [8] | outcome [9] | outcome [10] | outcome [11] | Potency [12] | outcome [13] | Potency [14] | outcome [15] | Potency [16]

Brc1ccc(Br)c(Br)c1
inactive: outcome [1] | outcome [3] | outcome [4] | outcome [17] | outcome [5] | outcome [6] | outcome [7] | outcome [8] | outcome [9] | outcome [10] | outcome [11] | Potency [12] | outcome [13] | Potency [14] | outcome [15] | Potency [16]

CC1(C)CC(N)CC(C)(CN)C1 (stereo not given)
inactive: outcome [1] | Potency [2] | outcome [3] | outcome [4] | outcome [17] | outcome [7] | outcome [8] | outcome [9] | outcome [10] | outcome [11] | Potency [12] | outcome [13] | Potency [14] | outcome [15] | Potency [16]

CC(=O)CC(C)(C)O
inactive: outcome [1] | Potency [2] | outcome [3] | outcome [19] | outcome [4] | outcome [20] | outcome [5] | outcome [6] | outcome [7] | outcome [8] | outcome [9] | outcome [10] | outcome [11] | Potency [12] | outcome [13] | Potency [14] | outcome [15] | Potency [16]

CCOC(=O)c1ccc(N)cc1
inactive: outcome [1] | outcome [3] | outcome [19] | outcome [4] | outcome [20] | outcome [17] | outcome [5] | outcome [6] | outcome [7] | outcome [8] | outcome [9] | outcome [10] | outcome [11] | Potency [12] | outcome [13] | Potency [14] | outcome [15] | Potency [16]

CCc1ccccc1CC
inactive: outcome [1] | viability change, negative = cytotoxic [3] -6.24% [at 13.7 µM] | viability change, negative = cytotoxic [4] 18.7% [at 13.2 µM] | outcome [17] | outcome [7] | viability change, negative = cytotoxic [8] 4.82% [at 15.1 µM] | outcome [9] | outcome [10] | outcome [11] | Potency [12] | outcome [13] | Potency [14] | outcome [15] | Potency [16]

O=S(=O)(O)c1ccccc1
inactive: outcome [1] | outcome [3] | outcome [19] | outcome [4] | outcome [20] | outcome [5] | outcome [7] | outcome [8] | outcome [9] | outcome [10] | outcome [11] | Potency [12] | outcome [13] | Potency [14] | outcome [15] | Potency [16]

CC1(C)S[C@@H]2[C@H](NC(=O)COc3ccccc3)C(=O)N2[C@H]1C(=O)O
inactive: outcome [1] | Potency [2] | outcome [3] | outcome [4] | outcome [17] | outcome [5] | outcome [7] | outcome [8] | outcome [9] | outcome [10] | outcome [11] | Potency [12] | outcome [13] | Potency [14] | outcome [15] | Potency [16]

CCCCCCCCCCCC(=O)OC
inactive: outcome [1] | Potency [2] | outcome [3] | outcome [18] | outcome [19] | outcome [4] | outcome [20] | outcome [17] | outcome [5] | outcome [6] | outcome [7] | outcome [8] | outcome [10] | outcome [11] | Potency [12] | outcome [13] | Potency [14] | outcome [15] | Potency [16]

O=C(OCC1CCC2OC2C1)C1CCC2OC2C1 (stereo not given)
inactive: outcome [1] | Potency [2] | outcome [3] | outcome [4] | outcome [17] | outcome [5] | outcome [7] | outcome [8] | outcome [9] | outcome [10] | outcome [11] | Potency [12] | outcome [13] | Potency [14] | outcome [15] | Potency [16]

Clc1ccccn1
inactive: outcome [1] | Potency [2] | outcome [3] | outcome [19] | outcome [4] | outcome [20] | outcome [5] | outcome [6] | outcome [7] | outcome [8] | outcome [9] | outcome [10] | outcome [11] | Potency [12] | outcome [13] | Potency [14] | outcome [15] | Potency [16]

CC(CCO)CC(C)(C)C (stereo not given)
inactive: outcome [1] | outcome [3] | outcome [4] | outcome [5] | outcome [7] | outcome [8] | outcome [9] | outcome [10] | outcome [11] | Potency [12] | outcome [13] | Potency [14] | outcome [15] | Potency [16]

CCNC(=S)NCC
inactive: outcome [1] | Potency [2] | outcome [3] | outcome [4] | outcome [17] | outcome [5] | outcome [6] | outcome [7] | outcome [8] | outcome [9] | outcome [10] | outcome [11] | Potency [12] | outcome [13] | Potency [14] | outcome [15] | Potency [16]
